In PubChem BioAssay (NCI) one finds growth data, which are given here for 15 compounds.

Test systems include RPMI-8226 leukemia; OVCAR-8 ovarian; OVCAR-5 ovarian; OVCAR-4 ovarian; SK-OV-3 ovarian; IGROV1 ovarian; OVCAR-3 ovarian; HS 578T breast; NCI/ADR-RES ovarian.
Test in all cases: NCI-60 one-dose screen, 48 h (100 = growth as untreated, 0 = no growth, -100 = all killed)
What all share (conditions): 10 µM unless noted

SMILES strings stand for the structures. Compounds without any hit were thinned out: in the full panel of roughly 83,000, 20% have a hit.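 Note: values are percent growth. 100 is the growth of untreated cells, values between 100 and 0 indicate rising inhibition; between -100 and 0 indicates cell death.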 A number with no mark means an inactive call. Calls of active or inactive are those of the source. Rule for the calls: active = growth percent below 10; inactive = the rest.

Consider `Cc1nc2sc(C(=O)Nc3ccc(Br)cc3)c(N)c2cc1C(O)c1ccccc1` (stereo not given), for which the growth with RPMI-8226 leukemia was 55.4%; with OVCAR-8 ovarian it was 75.2%; in the assay with OVCAR-5 ovarian it was 92%; in the assay with OVCAR-4 ovarian, 59.3%; in the assay with SK-OV-3 ovarian, 78.3%; in the assay with IGROV1 ovarian, 75.1%. The growth in the assay on OVCAR-3 ovarian is 73.9%; with HS 578T breast it was 74.1%; in the assay on NCI/ADR-RES ovarian it was 59.7%.
With `Cc1cc(N2CCN(CC(=O)Nc3ccc4c(ccn4C)c3)CC2)nc(N2CCCCCC2)n1`, the growth is 76.1% in the assay on RPMI-8226 leukemia; 83.3% in the assay with OVCAR-8 ovarian; 100% with OVCAR-5 ovarian; 92.2% in the assay on OVCAR-4 ovarian; 84.4% in the assay on SK-OV-3 ovarian; 83.5% with IGROV1 ovarian. Besides, the growth in the assay on OVCAR-3 ovarian was 82.6%; with HS 578T breast, 96.8%; in the assay with NCI/ADR-RES ovarian, 91.5%.
With `Nc1n[nH]c2ccc([C@H]3[C@@H]4C5CCC(C5)[C@@H]4c4c(ccc5[nH]ncc45)N3S(=O)(=O)C3CC3)cc12` (stereo not given in full), the growth in the assay on RPMI-8226 leukemia was 4.56% (active); with OVCAR-8 ovarian it was 17.4%; in the assay on OVCAR-5 ovarian, 23.4%; with OVCAR-4 ovarian, 30.3%; in the assay with SK-OV-3 ovarian, 52.7%; with IGROV1 ovarian, 18.8%. Moreover, the results for the growth in the assay on OVCAR-3 ovarian, in the assay on HS 578T breast and in the assay on NCI/ADR-RES ovarian were -38.8% (active), 22.7% and 0.763% (active), respectively.
`O=C(Nc1cccc(Cl)c1)Nc1cccc(Cn2c(=O)[nH]c3ccc(Oc4ncccn4)cc3c2=O)c1`: the growth in the assay with RPMI-8226 leukemia was 25.3%; with OVCAR-8 ovarian, 37.4%; in the assay on OVCAR-5 ovarian, 81.7%; in the assay on OVCAR-4 ovarian, 13.3%; in the assay on SK-OV-3 ovarian it was 70.7%; in the assay with IGROV1 ovarian, 62%. The growth in the assay with OVCAR-3 ovarian is 33.5%; with HS 578T breast it was 51.8%; in the assay on NCI/ADR-RES ovarian, 95.5%.
Regarding `Cc1sc2nc(NCCc3c[nH]c4ccc(Cl)cc34)[nH]c(=O)c2c1C`, the growth in the assay on OVCAR-8 ovarian is 38.5%; in the assay on OVCAR-5 ovarian it was 62.5%; in the assay on OVCAR-4 ovarian, 60%; in the assay with SK-OV-3 ovarian it was 60.6%; in the assay on IGROV1 ovarian it was 50.8%; in the assay with OVCAR-3 ovarian, 64.7%. Moreover, the growth with HS 578T breast is 25.4%; in the assay on NCI/ADR-RES ovarian, 47.1%.
On to `O=C(NCc1ccc(Cl)cc1Cl)C1CCC(=O)N1c1cccs1` (stereo not given), for which the growth in the assay with RPMI-8226 leukemia was 95.5%; in the assay with OVCAR-8 ovarian, 93.5%; with OVCAR-5 ovarian, 91.2%; in the assay on OVCAR-4 ovarian, 97.5%; with SK-OV-3 ovarian, 89.6%; in the assay on IGROV1 ovarian, 92.4%. For the same compound, the growth in the assay with OVCAR-3 ovarian was 108%; in the assay on HS 578T breast, 101%; with NCI/ADR-RES ovarian, 83.9%.
As to `O=C1Nc2ccccc2/C1=C/c1nc2ccccc2c(=O)[nH]1`, the growth in the assay with RPMI-8226 leukemia was 85.9%; with OVCAR-8 ovarian it was 93.4%; in the assay with OVCAR-4 ovarian, 94.5%; in the assay with SK-OV-3 ovarian it was 96%; with IGROV1 ovarian, 69.5%; in the assay with OVCAR-3 ovarian, 90.9%. The growth in the assay on HS 578T breast is 93.4%; in the assay on NCI/ADR-RES ovarian, 97%.
In the case of `Nc1cc(C(=O)NC[C@H]2CN(c3ccc(N4CCC(C(=O)O)CC4)cc3)C(=O)O2)ccc1Cl`, the growth is 100% in the assay on RPMI-8226 leukemia; 103% in the assay with OVCAR-8 ovarian; 96.1% in the assay with OVCAR-5 ovarian; 107% in the assay on OVCAR-4 ovarian; 113% in the assay on SK-OV-3 ovarian; 103% in the assay on IGROV1 ovarian. For the same compound, the growth is 114% in the assay on OVCAR-3 ovarian, 107% in the assay on HS 578T breast and 103% in the assay on NCI/ADR-RES ovarian.
For `CC(C)=CC(=O)OCC(=O)O[C@@H]1C[C@]2(C(C)C)O[C@@]1(C)[C@@H]1CC[C@@H](C)[C@H]1[C@@H]2OC(=O)/C=C/c1ccccc1`, the growth in the assay with RPMI-8226 leukemia was 56%; with OVCAR-8 ovarian, 35.9%; with OVCAR-5 ovarian, 103%; with OVCAR-4 ovarian it was 96.5%; in the assay with SK-OV-3 ovarian, 91.7%; with IGROV1 ovarian, 108%. The growth is 96.5% with OVCAR-3 ovarian, -0.351% (active) in the assay on HS 578T breast and 30.6% in the assay with NCI/ADR-RES ovarian.
Regarding `COC1=CC(c2ccc[nH]2)=N/C1=C\c1[nH]c(C)c(C(=O)OC(C)C)c1C`, the growth with RPMI-8226 leukemia is -34.6% (active); in the assay with OVCAR-8 ovarian it was 2.67% (active); with OVCAR-5 ovarian, -40.2% (active); in the assay with OVCAR-4 ovarian, -49.7% (active); in the assay with SK-OV-3 ovarian, 7.3% (active); with IGROV1 ovarian, -41.5% (active). In addition, the values for the growth in the assay on OVCAR-3 ovarian, in the assay with HS 578T breast and in the assay with NCI/ADR-RES ovarian were -53.9% (active), -32.8% (active) and -12.5% (active), respectively.
For `CN(C)Cc1ccc(O)c(C(=O)O)c1`, the growth in the assay on RPMI-8226 leukemia was 104%; in the assay on OVCAR-8 ovarian, 108%; with OVCAR-5 ovarian, 108%; with OVCAR-4 ovarian it was 118%; with IGROV1 ovarian, 95.6%; in the assay with OVCAR-3 ovarian it was 111%. Further, the growth in the assay on HS 578T breast was 109%; with NCI/ADR-RES ovarian, 105%.
For the compound `COc1cc2nc3cc([N+](=O)[O-])ccc3c(NCCNCC(C)O)c2cc1OC` (stereo not given), the growth in the assay on RPMI-8226 leukemia is -13% (active); in the assay with OVCAR-8 ovarian, -8.18% (active); with OVCAR-5 ovarian, 5.11% (active); in the assay with OVCAR-4 ovarian, -32.4% (active); with SK-OV-3 ovarian, 20.8%; in the assay on IGROV1 ovarian it was -16.5% (active). For the same compound, the growth is -35.9% (active) with OVCAR-3 ovarian, -1.12% (active) in the assay on HS 578T breast and 75.1% in the assay on NCI/ADR-RES ovarian.
Regarding `Cn1ccnc1C(=O)/C=C/c1ccc(C(=O)Nc2ccccc2O)cc1`, the growth in the assay with RPMI-8226 leukemia was -11.9% (active); with OVCAR-8 ovarian, 18.6%; in the assay on OVCAR-5 ovarian, 79.3%; in the assay with OVCAR-4 ovarian, 36.4%; with IGROV1 ovarian, 30.9%; in the assay on OVCAR-3 ovarian, -17.9% (active). Moreover, the growth in the assay with HS 578T breast is 78.9%; with NCI/ADR-RES ovarian, 23.7%.
With `O=C(O)CCCN1C(=O)/C(=C/c2cn(-c3ccccc3)nc2-c2ccc([N+](=O)[O-])cc2)SC1=S`, the growth with RPMI-8226 leukemia was 46.8%; in the assay with OVCAR-8 ovarian it was 44.4%; in the assay on OVCAR-5 ovarian it was 94.3%; in the assay on OVCAR-4 ovarian, 64%; in the assay on SK-OV-3 ovarian, 59.1%; in the assay on IGROV1 ovarian it was 58.3%. The figures for the growth in the assay with OVCAR-3 ovarian, in the assay on HS 578T breast and in the assay with NCI/ADR-RES ovarian were 61.6%, 63.6% and 43.5%, respectively.
Regarding `CCCc1c(OC(=O)c2ccccc2)nc2[nH]c(=O)sc2c1C`, the growth was 103% in the assay on RPMI-8226 leukemia; 102% in the assay with OVCAR-8 ovarian; 98.8% in the assay on OVCAR-5 ovarian; 114% with OVCAR-4 ovarian; 95.8% in the assay with SK-OV-3 ovarian; 103% in the assay on OVCAR-3 ovarian. The growth in the assay on HS 578T breast is 99.9%; with NCI/ADR-RES ovarian, 97.9%.
